# Laboratory results reported in PMC5540273 (PLoS ONE, 2017).
# Legend:
# Settings in all cases: concentration: 1 μM, replicates: in singlicate; n = 1
# NIM1 = tested on: T1, NIM1
# T1 construct: gene MGC42105
# NLK = tested on: NLK
# OSR1 = tested on: T2, OSR1
# T2 construct: gene OXSR1
# PAK1 = tested on: PAK1
# PAK2 = tested on: PAK2
# PAK3 = tested on: PAK3
# PAK4 = tested on: PAK4
# PAK6 = tested on: PAK6
# PAK7 = tested on: PAK7
# PCTK1 = tested on: T3, PCTK1
# T3 construct: gene CDK16
# PCTK2 = tested on: T4, PCTK2
# T4 construct: gene CDK17
# PCTK3 = tested on: T5, PCTK3
# T5 construct: gene CDK18
# PDGFRA = tested on: PDGFRA
# PDGFRB = tested on: PDGFRB
# PDPK1 = tested on: PDPK1
# PFTAIRE2 = tested on: PFTAIRE2
# PFTK1 = tested on: T6, PFTK1
# T6 construct: gene CDK14
# PHKG1 = tested on: PHKG1
# PHKG2 = tested on: PHKG2
# PIK3C2B = tested on: PIK3C2B
# 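Note: KINOMEscan kinase panel screen.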
SMILES,%Inh (NIM1),%Inh (NLK),%Inh (OSR1),%Inh (PAK1),%Inh (PAK2),%Inh (PAK3),%Inh (PAK4),%Inh (PAK6),%Inh (PAK7),%Inh (PCTK1),%Inh (PCTK2),%Inh (PCTK3),%Inh (PDGFRA),%Inh (PDGFRB),%Inh (PDPK1),%Inh (PFTAIRE2),%Inh (PFTK1),%Inh (PHKG1),%Inh (PHKG2),%Inh (PIK3C2B)
CC(C)c1nc(-c2cccc(NS(=O)(=O)c3c(F)cccc3F)c2)c(-c2ccnc(Nc3ccc(N4CCOCC4)nc3)n2)s1.Cl [GSK1723980],0%,97%,4%,19%,16%,73%,0%,0%,0%,99.9%,100%,100%,88%,100%,0%,69%,82%,0%,0%,7%
COC(=O)Nc1nc2ccc(Oc3ccc(NC(=O)Nc4cc(C(F)(F)F)ccc4F)cc3)cc2[nH]1.Cl [GW654607],0%,34%,15%,0%,0%,22%,0%,0%,0%,4%,10%,14%,96.6%,100%,0%,89%,47%,0%,0%,0%
O=C(Nc1n[nH]c2cc(-c3cccs3)ccc12)C1CC1 [SB-731284],12%,0%,16%,0%,0%,43%,0%,0%,7%,48%,33%,38%,73%,83%,0%,0%,33%,0%,17%,7%
COc1ccc(C)c(Nc2ccnc(Nc3ccc(-c4cnc[nH]4)cc3)n2)c1.Cl [GW784041],0%,13%,0%,0%,12%,20%,6%,10%,0%,0%,10%,2%,0%,76%,0%,0%,0%,0%,8%,0%
Cn1cc(-c2cnc(N)c3c(-c4ccc5c(c4)CCN5C(=O)Cc4ccccc4)csc23)cn1 [GSK2593074],0%,17%,0%,17%,0%,13%,0%,17%,3%,0%,0%,6%,98.2%,100%,56%,0%,0%,6%,14%,13%
NCCC(NC(=O)c1cc(Br)c(-c2ccnc3[nH]ccc23)s1)c1ccccc1.O=C(O)C(F)(F)F.O=C(O)C(F)(F)F (stereo not shown) [GSK1307810],7%,3%,10%,19%,56%,76%,74%,62%,86%,1%,16%,0%,25%,53%,28%,8%,0%,24%,12%,0%
COc1cccc(-c2nc(-c3ccccc3)[nH]c2-c2ccncc2)c1 [SB-610250],40%,89%,0%,23%,32%,16%,0%,0%,0%,5%,0%,14%,0%,0%,0%,14%,16%,0%,0%,0%
COc1ccc(C2=C(Nc3cccc(O)c3)C(=O)NC2=O)cc1 [SB-390766],0%,35%,4%,15%,12%,30%,0%,10%,0%,5%,0%,16%,0%,26%,0%,4%,13%,0%,21%,0%
O=C(Nc1n[nH]c2nc(-c3ccccc3)ccc12)C1CC1 [SB-708999],29%,78%,17%,0%,0%,5%,0%,0%,0%,16%,23%,36%,16%,31%,34%,8%,29%,12%,1%,0%
O=C(Nc1c(F)cccc1F)c1cc(C(=O)c2ccccc2F)c[nH]1 [GSK1326180],0%,0%,34%,0%,0%,0%,0%,0%,0%,0%,0%,0%,0%,14%,0%,10%,20%,0%,0%,0%
Cc1cc(-c2ccnc(Nc3cccc(C#N)c3)n2)cc(C)c1O [GSK1440913],12%,16%,13%,34%,28%,0%,0%,0%,0%,16%,55%,43%,4%,60%,0%,24%,18%,27%,15%,0%
Cc1ccc(NC(=O)c2ccc(Cl)c(Cl)c2)cc1-c1ccc(C(=O)Nc2ccncc2)cc1 [GSK1398460],0%,43%,6%,19%,19%,20%,0%,0%,1%,0%,0%,25%,94.6%,100%,27%,23%,1%,0%,0%,0%
Nc1ncc(-c2cn[nH]c2)c2scc(-c3ccc4c(c3)CCN4C(=O)Cc3ccccc3)c12 [GSK2593067],17%,0%,13%,0%,0%,51%,0%,0%,0%,3%,0%,29%,96%,100%,65%,0%,0%,0%,0%,0%
CN(c1ccc2c(c1)nc(NCc1ccccc1)n2C)c1ccnc(Nc2ccc(CS(C)(=O)=O)cc2)n1.Cl [GW811603],22%,0%,0%,0%,0%,42%,22%,13%,2%,0%,0%,0%,99.8%,100%,0%,38%,0%,8%,0%,0%
COC(=O)Nc1nc2ccc(Oc3ccc(CC(=O)Nc4cc(C(F)(F)F)ccc4F)cc3)cc2[nH]1 [GW680903],26%,22%,3%,19%,22%,15%,0%,0%,97.7%,0%,0%,30%,98.5%,100%,0%,0%,14%,0%,0%,0%
Fc1cc(Cl)ccc1Nc1ccnc2cc(-c3ccc(CN4CCOCC4)o3)ccc12 [GW560109],15%,10%,8%,0%,0%,5%,0%,0%,0%,1%,0%,0%,99.6%,100%,8%,12%,0%,13%,0%,0%
Cn1cc(-c2ccc3c(c2)CCN3C(=O)Cc2cc(F)cc(F)c2F)c2c(N)ncnc21 [GSK2634140],8%,0%,14%,16%,12%,35%,0%,0%,0%,6%,0%,7%,59%,98%,0%,3%,10%,0%,0%,82%
Cl.O=C(Nc1ccc(Oc2ccc3[nH]c(NC(=O)c4ccco4)nc3c2)cc1)Nc1cc(C(F)(F)F)ccc1F [GW683134],4%,6%,8%,0%,0%,59%,0%,0%,0%,7%,0%,8%,92.6%,100%,14%,27%,14%,0%,0%,100%
O=C(O)C(F)(F)F.O=c1[nH]ccc2nc(N[C@@H]3CCNC3)nc(Nc3ccc4c(c3)S(=O)(=O)CC4)c12 [GSK2181306],67%,28%,76%,97.2%,95.2%,99.9%,99.5%,94.6%,99.9%,85%,71%,38%,94.1%,99.6%,93.5%,14%,14%,96.9%,93.7%,12%
Cc1ccc(Nc2ccnc(Nc3ccc(C)c(F)c3)n2)cc1O.Cl [GW582868],3%,62%,8%,0%,0%,0%,0%,0%,0%,0%,0%,20%,3%,96.9%,0%,0%,1%,0%,0%,0%
